proKLK7 act: proKLK7 (human) activation, primary screen | purified proKLK7, EDANS-DABCYL substrate fluorescence; 100% is mature enzyme control, 0% vehicle | actives 0.9% (n = 370,000) | P49862 | activation, % at 7 µM;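 active = activation above the mean of all tested compounds plus 3 SD, computed per campaign excluding outliers beyond control limits, cut at about 13% in these data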
Target sequence (P49862 whole entry, looked up): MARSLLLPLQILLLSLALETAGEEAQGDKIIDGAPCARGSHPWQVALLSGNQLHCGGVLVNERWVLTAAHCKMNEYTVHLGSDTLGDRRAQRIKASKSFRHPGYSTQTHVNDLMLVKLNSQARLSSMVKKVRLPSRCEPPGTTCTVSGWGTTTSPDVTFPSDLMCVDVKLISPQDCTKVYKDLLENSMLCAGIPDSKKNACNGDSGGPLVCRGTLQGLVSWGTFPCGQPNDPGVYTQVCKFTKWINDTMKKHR
HIF activator: HIF pathway transcriptional activation; U2OS HRE-luciferase reporter, luminescence; normalized: DMSO 0%, desferrioxamine 100%; actives 0.32% (n = 300,000); activation, % at 7.5 µM (by protocol); AID 1910;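 active = mean activation of at least 10% of the iron chelator positive control signal, with at least half of replicates also reaching 10%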
NPR2 activator: GC-B (human) receptor activation; HEK293-GC-B cells, CNP EC30, cGMP TR-FRET; 0% at EC30 CNP, 100% saturating CNP; P20594; AID 1920062; actives 0.11% (n = 370,000); activation, % at 10 µM;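 active = activation at 10 µM reaching about 35% in either raw or pattern-adjusted values, limit read from the data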
GC-A act: GC-A (human) enzyme activation; AID 1671463; activation, % at 10 µM; HEK293 GC-A cells, cGMP TR-FRET, EC30 ANP; 0% at EC30 ANP, 100% saturating ANP; actives 0.14% (n = 370,000); in the data active = activation above about 40%
KLK7 act conf: confirmation of human kallikrein-7 zymogen activators; shares compounds with proKLK7 act; purified proKLK7, EDANS-DABCYL substrate fluorescence; scaled: vehicle 0, mature enzyme 100; activation, % at 7 µM; actives 68% (n = 3,200);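 active = activation, as change over the incubation, above the mean of all tested compounds plus 3 SD, cut at about 13% in these data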
EDANS interfere: optically interferes with EDANS-DABCYL signal, flagging KLK7 hits. shares compounds with proKLK7 act. EDANS-DABCYL substrate fluorescence interference, no enzyme, 4 h; solvent 0%, active enzyme control 100%. activation, % at 7 µM. actives 80% (n = 3,200). AID 686952;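 active = activation above the all-compound mean plus 3 SD, ignoring values outside control-based bounds, cut at about 4.8% in these data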;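 note: value is the 4 h activation minus the activation read at time zero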
A number is an active result; i = inactive; nt = not tested or not shown. Sampled rows, rich in hits. Any-hit rate of the full collection: about 1.3%.

SMILES	proKLK7 act	HIF activator	NPR2 activator	GC-A act	KLK7 act conf	EDANS interfere
COc1ccccc1-c1coc2c(CN3CCCC(C)C3)c(O)ccc2c1=O (stereo not given)	40.0	i	i	i	65.1	61.8
CCN1CCSc2ccc(C(=O)NCc3ccccc3C)cc21	20	i	i	i	i	i
CC(C)NC(=O)COc1ccc2c(c1)C(=O)CC(C)(C)O2	36.7	i	i	i	80.6	84.7
S=C(Nc1ccc2cn[nH]c2c1)Nc1ccc(Cl)cc1Cl	i	i	i	i	nt	nt
CCCCn1c(/C=C/c2ccco2)nc2ccccc21	i	i	i	i	nt	nt
COc1ccc(OC)c(S(=O)(=O)N(C)CC(=O)N2CCCCC2)c1	i	i	i	i	nt	nt
CC1(C)CC(=O)c2cc(OCC(=O)NCc3cccnc3)ccc2O1	48.5	i	i	i	61.8	65.6
O=C(Cn1nc(-c2ccccc2)ccc1=O)NCCc1ccccc1F	i	nt	i	i	nt	nt
CCOC(=O)c1nn(-c2ccc3c(c2)OCCO3)cc1O	i	i	i	i	nt	nt
CCCSc1nnc(-c2ccco2)n1C	i	nt	i	i	nt	nt
Cc1cc(C)[n+](-c2ccc(C(C)C)cc2)c2[nH]c(=O)[nH]c(=O)c12	27.4	i	i	i	61.0	65.2
COCCCNC(=O)c1nnn2c1nc(N)c1cc(Cl)ccc12	14.7	nt	i	i	40.2	39.8
CCOC(=O)N1CCN(C(=O)c2cc3c(=O)n4ccccc4nc3s2)CC1	16.9	i	i	i	90.0	78.5
CCC1NC(C(=O)O)Cc2c1[nH]c1ccccc21 (stereo not given)	35.7	i	i	i	i	9.8
Cc1ccc2cc3cc(C(=O)NCCCN4CCCCCC4)oc3nc2c1	18	i	i	i	i	11
O=C(c1cccn2c(=O)c3cc(Cl)ccc3nc12)N1CCN(Cc2ccc3c(c2)OCO3)CC1	i	i	i	i	nt	nt
CN(CCOC(=O)CC1C=CCC1)C1CN(Cc2cn(Cc3ccccc3Cl)nn2)S(=O)(=O)C1 (stereo not given)	i	nt	i	i	nt	nt
COC(=O)[C@H]1C[C@@]2(N3CCCC3)c3ccccc3N[C@H]2N1S(=O)(=O)c1ccc([N+](=O)[O-])cc1	i	nt	i	i	nt	nt
CCN(CC)CCN1C(=O)c2ccccc2NC1c1cccc(F)c1 (stereo not given)	71.5	i	i	i	34.8	33.4
COc1cccc(CNC(=O)CCC(=O)N2CCSc3ccccc32)c1OC	i	i	i	i	nt	nt
Cc1cccc(NCCC(=O)c2ccc(Br)cc2)c1	i	i	i	i	nt	nt
O=C(NCCCO)c1cc2c(cn1)[nH]c1ccccc12	14.4	i	i	i	i	7.6
COc1ccc(OC)c2c(N3CC(C)OC(C)C3)cc(C(F)(F)F)nc12 (stereo not given)	14.6	i	i	i	13.4	12.1
CCOc1c2ccc(C(=O)NCc3ccco3)cc2nn1CC	22	i	i	i	19	20
N#Cc1ccccc1N1CCN(C(=O)C2CCN(c3ncnc4c3sc3cccc(F)c34)CC2)CC1	i	nt	i	i	nt	nt
SMILES	proKLK7 act	HIF activator	NPR2 activator	GC-A act	KLK7 act conf	EDANS interfere
CCC[C@H]1[C@@H](N)CC[C@@]23CCCN2C(=O)CCC[C@@H]13	nt	nt	i	i	nt	nt
O=C(Cn1nnc(-c2ccc(N3CCOCC3)cc2)n1)c1ccccc1	i	nt	i	i	nt	nt
COc1cccc(NC(=O)C2CCCN2C(=O)NCc2ccccc2OC)c1 (stereo not given)	i	nt	i	i	nt	nt
O=C(CN1C(=O)NC2(CCCCC2)C1=O)Oc1ccc2c(C(F)(F)F)cc(=O)oc2c1	63.4	i	i	i	60.7	65.7
CCOC(=O)N1CCN(c2nc3ccccn3c(=O)c2C=O)CC1	i	i	i	i	nt	nt
Cc1cccc(-[n+]2c(C)cc(C)c3c(=O)[nH]c(=O)[nH]c32)c1	29.4	i	i	i	42.2	53.2
CCOc1c2ccc(C(=O)NCc3ccc4c(c3)OCO4)cc2nn1CCOC	13	i	i	i	i	i
O=C(Nc1ccc(F)cc1)Nc1sccc1-c1nc2ccccc2s1	31.9	i	i	i	i	i

Screening results: PubChem BioAssay, several laboratories
